Screening data: PubChem, Broad Institute
ID4 binder: ID4 (human) binding; P47928; small molecule microarray, Flag-ID4 binding, fluorescence F/B; calls only; actives 1.2% (n = 31,000); AID 624137; call rule not given here;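 note: a binder raises fluorescence above local background on the spot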
Target sequence (P47928 whole entry, looked up): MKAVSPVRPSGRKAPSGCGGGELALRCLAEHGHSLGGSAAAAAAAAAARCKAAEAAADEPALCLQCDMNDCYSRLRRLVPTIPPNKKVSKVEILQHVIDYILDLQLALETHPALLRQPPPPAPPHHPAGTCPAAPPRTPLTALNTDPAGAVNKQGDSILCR
p53 PUMA act: mutant p53 pathway reactivation; SW480 PUMA-promoter luciferase; activation, % at 9.98 µM; actives 1.5% (n = 28,000); AID 624151; in the data active = activation above about 52%; inconclusive = no clear call, values can overlap the other calls
A number is an active result. Most compounds without a hit are left out; they make up all but 2.3% or so of the library.

For CCOC(=O)c1c(NC(=S)Nc2nc(C)cc(C)n2)sc(C)c1-c1ccccc1 the results were ID4 binder inactive and p53 PUMA act inactive.
`COc1ccc(-c2nc3ccccc3s2)cc1NC(=O)COc1ccc(Cl)cc1Cl` gave ID4 binder inactive and p53 PUMA act 74.1.
`Cc1c(NC(=O)CN(c2cccc(F)c2)S(C)(=O)=O)c(=O)n(-c2ccccc2)n1C` gave ID4 binder inactive and p53 PUMA act inactive.
For Cc1cccc(C#Cc2ccccc2)n1 the results were ID4 binder inactive and p53 PUMA act 84.6.
For COc1ccc(-c2nn(C)c(=O)c3ccccc23)cc1CNC(=O)c1ccc([N+](=O)[O-])cc1 the results were ID4 binder inactive and p53 PUMA act inactive.
Screening Cc1ccc(NC(=O)COc2ccc(Cl)cc2)c([N+](=O)[O-])c1 returned ID4 binder inactive and p53 PUMA act 95.1.
For C=CCOC(=O)[C@H]1[C@@H]2C(=O)O[C@@H](c3ccccc3)[C@@H](c3ccccc3)N2[C@@H](c2ccc(OCCOC(=O)[C@@H]3C[C@@H]4C(=O)N5CCC[C@H]5C(=O)N4[C@@H]3c3ccc(O)cc3)cc2)[C@]12C(=O)Nc1ccc(I)cc12 the results were ID4 binder active.
`COc1ccc(C2CC(=O)c3c(O)cc(O[C@@H]4O[C@H](CO)[C@@H](OC5OCC(O)(CO)C5O)[C@H](O)[C@H]4O)cc3O2)cc1` (some centres undefined) gave ID4 binder inactive.
For Cc1cccc(C)c1OCC(=O)Nc1ccccc1C#N the results were ID4 binder inactive and p53 PUMA act inactive.
Screening COc1cc(C)c2c(=O)cc(-c3ccccc3)oc2c1 returned ID4 binder inactive and p53 PUMA act 85.5.
Screening CC1=CCC(C(=O)O)C(C(=O)Nc2ccccc2NC(=O)c2ccc(C(F)(F)F)cc2)C1 (centres undefined) returned ID4 binder inactive and p53 PUMA act 107.7.
For Cc1cccc(OCC(=O)Nc2cccc(-c3nc4ccccc4s3)c2)c1 the results were ID4 binder inactive and p53 PUMA act 59.3.
`C[C@@H]1CN([C@@H](C)CO)C(=O)c2cc(C#Cc3ccncc3)cnc2O[C@H]1CN(C)C(=O)CN(C)C` gave ID4 binder active and p53 PUMA act inactive.
COc1ccccc1OCC(=O)Nc1cccc(-c2nnc(-c3ccccc3)o2)c1 was read as ID4 binder inactive and p53 PUMA act 94.9.
`COc1cccc2cc(C(=O)C3C(=O)C(=O)N(Cc4ccco4)C3c3ccc(F)cc3)oc12` (centres undefined) gave ID4 binder inactive and p53 PUMA act inactive.
Screening CCC(Oc1ccccc1)C(=O)Nc1cccc(NC(C)=O)c1 (centres undefined) returned ID4 binder inactive and p53 PUMA act inactive.
`CC1=CCC(C(=O)O)C(C(=O)Nc2ccc(OC(F)(F)F)cc2)C1` (centres undefined) gave ID4 binder inactive and p53 PUMA act inactive.
`COc1ccc(F)cc1S(=O)(=O)NCc1cccnc1` gave ID4 binder inactive and p53 PUMA act inactive.
C[C@H](CO)N1C[C@H](C)[C@H](CN(C)S(C)(=O)=O)Oc2c(NC(=O)Nc3ccc4c(c3)OCO4)cccc2C1=O was read as p53 PUMA act inactive.
Screening OC(COc1ccccc1Cl)Cn1cnc2ccccc21 (centres undefined) returned ID4 binder inactive and p53 PUMA act 110.5.
`CC(=O)Nc1ccc(S(=O)(=O)NC2(C(F)(F)F)C(=O)N(C3CCCCC3)C(C)=C2C(C)=O)cc1` (centres undefined) gave ID4 binder inactive and p53 PUMA act inactive.
`COC(=O)c1cccc(NC(=O)C(C)Oc2ccc3c(C)cc(=O)oc3c2)c1` (centres undefined) gave ID4 binder inactive and p53 PUMA act inactive.
For Cc1cc(Cl)ccc1OC(C)C(=O)Nc1cccc(-c2nnc(-c3ccccc3)o2)c1 (centres undefined) the results were ID4 binder inactive and p53 PUMA act 84.7.
For CNC[C@H]1Oc2ccc(NC(=O)Nc3ccc4c(c3)OCO4)cc2CC(=O)N([C@@H](C)CO)C[C@@H]1C the results were ID4 binder active and p53 PUMA act inactive.
`CCOc1ccc(-n2c(SCC(=O)N3CCOCC3)nnc2-c2ccncc2)cc1` gave ID4 binder inactive and p53 PUMA act inactive.
For Cc1ccc(OCC(=O)Nc2cccc(C(=O)O)c2)c(Br)c1 the results were ID4 binder inactive and p53 PUMA act inactive.
Screening Cc1ccc(-c2noc(CCC(=O)Nc3cccc([N+](=O)[O-])c3)n2)cc1 returned ID4 binder inactive and p53 PUMA act inactive.
Screening CCc1ccc2oc(-c3ccc(C)c(NC(=O)COc4ccccc4)c3)nc2c1 returned ID4 binder inactive and p53 PUMA act inactive.
Screening O=C(CC(=O)c1ccc(O)cc1)OC[C@H]1O[C@@H](Oc2ccc(O)cc2)[C@H](OC(=O)c2ccc(O)cc2)[C@@H](O)[C@@H]1O returned ID4 binder inactive.
`O=C1O[C@H](c2ccccc2)[C@H](c2ccccc2)N2[C@H]1[C@@H](C(=O)N1CCCCCCC1)[C@]1(C(=O)Nc3ccccc31)[C@H]2c1ccc(OCCO)cc1` gave ID4 binder inactive.
`Cc1ccccc1OCCn1c(C(O)c2ccccc2)nc2ccccc21` (centres undefined) gave ID4 binder inactive and p53 PUMA act inactive.
COC(=O)c1cc(OC)c(OC)cc1NC(=O)COc1ccc(C(C)(C)C)cc1Br was read as ID4 binder inactive and p53 PUMA act inactive.
Screening Cc1ccc(OCC(=O)Nc2ccccc2C#N)cc1C returned ID4 binder inactive and p53 PUMA act 83.3.
For COc1ccc(NCC(O)Cn2ccc3ccccc32)cc1 (centres undefined) the results were ID4 binder inactive and p53 PUMA act inactive.
`Cc1ccccc1-c1nc(S(=O)(=O)c2ccc(Cl)cc2)c(NCc2cccnc2)o1` gave ID4 binder inactive and p53 PUMA act inactive.
For C[C@H](CO)N1C[C@H](C)[C@@H](CN(C)C)Oc2ncc(-c3ccncc3)cc2C1=O the results were ID4 binder inactive and p53 PUMA act inactive.
Screening CNC[C@@H]1Oc2ccc(NC(=O)Nc3ccc4c(c3)OCO4)cc2CC(=O)N([C@@H](C)CO)C[C@@H]1C returned ID4 binder inactive and p53 PUMA act inactive.
For C[C@H]1CN([C@@H](C)CO)C(=O)c2cc(-c3cccc(C(=O)N(C)C)c3)cnc2O[C@H]1CN(C)S(=O)(=O)c1cccc(F)c1 the results were p53 PUMA act inactive.
For CCc1ccc(-n2cc3c(c(C#N)c2=N)CC(C)(C)CC3=O)cc1 the results were ID4 binder inactive and p53 PUMA act inactive.
`CC(=O)Nc1ccc(NC(=O)CCCN2C(=O)c3ccccc3C2=O)cc1` gave ID4 binder inactive and p53 PUMA act inactive.
COc1cccc(C(=O)NC(c2ccc(Cl)cc2)c2c(O)ccc3ccccc23)c1 (centres undefined) was read as ID4 binder inactive and p53 PUMA act inactive.
NS(=O)(=O)C#Cc1ccccc1 was read as ID4 binder inactive and p53 PUMA act inactive.
`CC(C(=O)Nc1ccc(Oc2ccccc2)cc1)N1c2cccc3cccc(c23)S1(=O)=O` (centres undefined) gave ID4 binder inactive and p53 PUMA act inactive.
For CC(C)c1ccc(OCC(=O)Nc2ccc(Br)cc2C(=O)O)cc1 the results were ID4 binder inactive and p53 PUMA act inactive.
CC(Oc1ccc(Br)cc1)c1nc(-c2ccccn2)no1 (centres undefined) was read as ID4 binder inactive and p53 PUMA act 60.3.
